EWS-Fli block: blocks EWS/Fli oncoprotein-driven transcription. 350,000 compounds, 0.67% hits. A673 NR0B1-luciferase reporter, viability-normalised. AID 651661. inhibition, % at 12.6 µM;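 active means mean inhibition of at least 50% after viability correction, with every replicate also passing that limit; inconclusive means mean reaches 50% but only one of two replicates passes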;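 further: firefly luciferase signal divided by Alamar Blue viability fluorescence both relative to DMSO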
LGR2 inh: blocks bursicon-induced cAMP signaling via Drosophila LGR2 | HEK293 LGR2, CRE-luciferase, bursicon-stimulated, 4 h | inhibition, % at 9.99 µM | 380,000 compounds, 0.35% hits | AID 720647;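 active means drop in luminescence signal, shown as inhibition above about 50% in the replicate tests, limit read from the data, passing the limit was not always enough; inconclusive means probably only some replicates passing the limit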;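 further: agonist challenge used bursicon conditioned medium at about half maximal strength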
GSIS activator: GLuc luminescence reporter in INS-1E cells, primary screen for activators of glucose-dependent secretion of insulin. INS-1E GLuc reporter insulin secretion, 2-3 h. activation, % at 16.6 µM. 370,000 compounds, 0.61% hits. AID 743287;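 active means lowest replicate activation of at least 40%, so every replicate reaches that level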;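 further: 0% = median of neutral control wells and 100% = median of IBMX positive control wells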
RAD52 anneal inh: RAD52 (human) annealing inhibition. 360,000 compounds, 0.46% hits. recombinant RAD52 DNA annealing, FRET fluorescence. inhibition, % at 18.7 µM;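 active means every replicate showing at least 50% inhibition; inconclusive means mean inhibition at least 50% but not in every replicate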
Target sequence (P43351 whole entry, looked up): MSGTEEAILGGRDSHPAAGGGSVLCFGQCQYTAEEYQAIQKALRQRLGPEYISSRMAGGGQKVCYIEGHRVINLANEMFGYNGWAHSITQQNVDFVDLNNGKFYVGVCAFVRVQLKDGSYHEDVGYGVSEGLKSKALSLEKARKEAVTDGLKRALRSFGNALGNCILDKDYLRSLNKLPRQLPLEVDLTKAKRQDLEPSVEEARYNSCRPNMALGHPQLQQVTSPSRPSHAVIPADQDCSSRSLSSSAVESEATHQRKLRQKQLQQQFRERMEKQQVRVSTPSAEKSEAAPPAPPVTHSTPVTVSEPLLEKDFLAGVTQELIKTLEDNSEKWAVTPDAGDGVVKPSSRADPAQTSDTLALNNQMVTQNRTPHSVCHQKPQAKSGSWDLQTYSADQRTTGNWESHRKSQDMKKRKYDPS
CFTR F508del cor: CFTR F508del correction in bronchial cells | CFBE cells, YFP halide quenching; stimulated with forskolin plus potentiator P3; % fluorescence drop versus neutral controls | activity (quench increase), % at 7.58 µM | 350,000 compounds, 0.36% hits | AID 720511;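 active means mean added fluorescence quench of at least 8% versus neutral control, with both replicates also reaching 8%; inconclusive means only one of the mean or replicate conditions met; inactive means mean below 8% and not both replicates reaching 8%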;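 further: cells transiently co-express mutant CFTR-F508del with the halide-sensitive YFP; corrector assay measuring rescue of mutant channel to the surface after 24 h compound exposure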
RAD54 branch: RAD54 (human) branch migration inhibition. Q92698. RAD54 Holliday junction branch migration, FAM/BHQ fluorescence. inhibition, % at 10.4 µM. 360,000 compounds, 0.14% hits;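 active means mean normalized replicate activity at least 40 and at least half of replicates scoring 40 or more; inconclusive means only one of the two criteria met; inactive means mean below 40 and under half of replicates reaching 40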;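 further: 0% = median of neutral control wells and 100% = median of positive control wells; inhibitors cause a drop in the FAM fluorescence signal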
Starred values were filed as active, the others as inactive; ? = inconclusive; . = no result given; ! = not active in a repeat. This is a sample that favours compounds with a hit; in the whole collection about 1.8% have one here.

SMILES	EWS-Fli block	LGR2 inh	GSIS activator	RAD52 anneal inh	CFTR F508del cor	RAD54 branch
CC(C)N(C(=O)[C@H]1C[C@H](CC(=O)NCCCN(C)C)C(=O)N2CCc3c([nH]c4cc(-c5ccco5)ccc34)[C@]12C)C(C)C	11	-10	16	49	-2	16
CC1CCCCC1NC(=O)COC(=O)c1ccc([N+](=O)[O-])o1 (centres undefined)	5	-2	-20	-5	2	4
CCOc1ccc(Nc2cc(C)c3ccccc3n2)cc1	-102	-61	-29	-14	2	-4
COc1ccc(C2(O)CC3CCC(C2)N3c2nc(C)cc(C)c2C#N)cc1 (centres undefined)	.	.	.	.	.	-29
CCc1nc2ccc(C(=O)Nc3cccc(NS(C)(=O)=O)c3)cn2c1N(C)CCCc1ccccc1	8	-10	-15	-67	4	-1
Cc1cc(C)c(C)c(S(=O)(=O)N2CCN(c3ncnc4ccccc34)CC2)c1C	23	79*	.	-10	3	-9
O=c1[nH]cc(S(=O)(=O)N2CCN(c3cccc(C(F)(F)F)c3)CC2)c(=O)[nH]1	16	-5	15	-15	-5	-20
CCCCCCCCCCCCCCCC[n+]1ccc(C(N)=O)cc1	.	16	15	.	.	13
Cc1ccc(S(=O)(=O)N(C)C[C@@H]2Oc3ccc(NC(=O)Nc4ccc5c(c4)OCO5)cc3CC(=O)N([C@@H](C)CO)C[C@@H]2C)cc1	63*	-1	-24	12	0	30
CCOc1ccc(C(=O)Nc2nnc(SCC(=O)NCC3CCCO3)s2)cc1 (centres undefined)	65*	78*	24	-16	2	1
Cc1ccc(S(=O)(=O)N(C)C[C@H]2Oc3ccc(NC(=O)Nc4ccc5c(c4)OCO5)cc3CC(=O)N([C@H](C)CO)C[C@@H]2C)cc1	10	7	9	7	-4	0
CC(C)/C(=N\NC(=O)Nc1ccccc1)c1ccccc1	.	.	.	.	.	-19
NCCCCNCCCN	-8	-5	12	25	-6	4
COc1ccc(-c2cc(-c3ccccc3)no2)cc1	39	78*	36	-12	4	2
CC(=O)N1CCc2cc(S(=O)(=O)N3c4ccccc4CC3C)ccc21 (centres undefined)	48	2	1	-7	10*	-1
C=C(CN(C)C)C(=O)c1cc(C)ccc1C	33	-3	90*	-9	3	.
CC(C(=O)NC1CCCC1)N1CCN(S(=O)(=O)c2ccc(C(C)(C)C)cc2)CC1 (centres undefined)	5	22	-16	-16	13*	-5
CC1=CC(=C2C(=O)c3ccccc3C2=O)C=C(C)N1C	.	-12	5	.	.	.
COC(=O)c1ccc(/C=C/c2c(-c3ccc(OC)cc3)oc3ccc(N4CCOCC4)cc23)cc1	7	-26	6	-17	9.6*	9
Cc1cc(C(=O)OCC(=O)NCc2ccc(F)cc2)c2ccccc2n1	0	14	0	-6	-4	4
NC(=S)NN=C1C2CC3CC(C2)CC1C3	10	14	1	-20	2	.
COC(=O)CSc1nc2c(c(=O)[nH]c(=O)n2C)n1CCC(C)C	.	.	.	.	.	0
O=[N+]([O-])c1ccc(Sc2cccc[n+]2[O-])c2nonc12	56*	25	-9	-78	45*	.
CCOc1cc(CNCc2ccccn2)cc(Cl)c1OC	5	24	4	-2	-2	-16
CCCCCCCCOC(=O)c1c(CSC(=N)N)n(C)c2cc(Br)c(OC(C)=O)cc12	50	4	269*	83*	-1	-1
SMILES	EWS-Fli block	LGR2 inh	GSIS activator	RAD52 anneal inh	CFTR F508del cor	RAD54 branch
CCc1ccc2nc(N(CCCN(C)C)C(=O)c3ccc(S(=O)(=O)N4CCCC4)cc3)sc2c1	-5	-3	-13	21	-3	1
Cc1ccc(-c2cc3ccccc3nc2N)cc1	-84	-82	-14	-31	.	-1
O=C1C=C(NCCc2cc(Br)c(O)c(Br)c2)C(=O)c2ncccc21	19	74*	-52	13	16*	.
CC(=O)N1CCCCN2[C@@H](CO)[C@H](c3ccc(-c4ccncc4)cc3)[C@@H]2C1	-4	4	22	-3	0	6
CO[C@H]1CN(C)C(=O)c2ccc(NS(=O)(=O)c3ccccc3C)cc2OC[C@@H](C)N(C)C[C@H]1C	3	20	8	-12	1	-2
COc1cc(/C=N/NC(=O)c2csc3c2CCCC3)ccc1OCCN1CCOCC1	-19	7	-15	-7	-1	9
CCOCCC(=O)Nc1ccc2c(c1)c(=O)n(C)n2C/C=C/c1ccccc1	60*	7	-1	-13	1	3
CCCCCCn1c(N(CC)CC)nc2c1c(=O)[nH]c(=O)n2C	.	-15	62*	.	.	9
O=S(=O)(c1ccc(F)cc1)N1C[C@@H]2N[C@H](C1)C2c1ccc(-c2ccc(F)cc2)cc1 (some centres undefined)	0	-17	47	87*!	0	.
O=S(=O)(NCc1ccccc1)c1ccc(S(=O)(=O)N2CCCCC2)cc1	.	.	49*	.	.	-6
CCOc1nc(NC(=O)NS(=O)(=O)Oc2cccc(Cl)c2)nc(-c2ccccc2)n1	.	8	19	.	.	.
O=C(Cn1cnc2c(OCc3ccccc3)ncnc21)NCc1ccccc1	-8	-21	-5	-2	-4	3
O=C1C=CCCN1C(=O)/C=C/c1ccccc1Cl	62*	.	.	0	-3	.
Nc1ccccc1C#CC(=O)c1ccccc1	67*	28	71	-22	-5	-4
Cc1c(NC(=O)c2cc3c(s2)CCCC3)c(=O)n(-c2ccccc2)n1C	-20	.	.	-6	0	-1

Screening results (PubChem)
